# Measurements reported in PubChem BioAssay.
# Activity calls are given as the source filed them. Rule as the data show it, unless noted: active = inhibition above about 80%; inactive = the rest.
# Experiments:
# [1] = compounds altering circadian rhythm period length – cell-based, LOPAC library, luminescence reporter (AID 2774; call rule not given here;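 also: values are relative to mean of DMSO wells on each plate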); settings: circadian reporter cells, at 7 µM, actives lie on both sides
# [2] = tested on: Hepatitis C virus NS3 helicase; assay: blockers of NS3h binding to ssDNA – biochemical, fluorescence polarization, LOPAC1280 library, primary screen (AID 687035; in the data active = inhibition above about 37%); settings: Purified HCV NS3 helicase, Cy5-dT15 ssDNA binding fluorescence polarization; stronger effect = higher value; concentration not given here
# [3] = compounds altering Cy5-DNA-NS3h complex signal – biochemical, LOPAC1280, artefact control for HCV NS3 helicase inhibitor project (AID 687037; call rule not given here); settings: Cy5-DNA-NS3h complex fluorescence interference counterscreen
# [4] = growth inhibition, single agent or in combination, cell-based, chromothripsis tumors, cisplatin or BGB combos (AID 1671449); settings: LFS_MB_P medulloblastoma cells;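 also: cells exposed for 96 hours; 0% = vehicle DMSO and 100% = killing by high DMSO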
# [5] = growth inhibition, single agent and combos, cell-based, chromothripsis tumors, cisplatin or BGB combos (AID 1671450); settings: HDN33 neuroblastoma cells, stronger effect = higher value;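 also: cells exposed to compound for four days; 0% = vehicle DMSO and 100% = cell killing by high DMSO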
# [6] = growth inhibition, single agents and combos, ICB984, cell-based, cisplatin or BGB combos, synergistic combos for chromothripsis tumors (AID 1671451; call rule not given here;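 also: cells exposed for 96 hours before readout; 0% = vehicle DMSO and 100% = killing by high DMSO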); settings: ICB984 medulloblastoma cells, drug combinations, stronger effect = higher value
# [7] = growth inhibition, single agents and combos, LFS_MB_1R, cell-based, cisplatin or BGB combos, synergistic combos for chromothripsis tumors (AID 1671452); settings: LFS_MB_1R medulloblastoma cells, stronger effect = higher value;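 also: cells exposed for 96 hours before readout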
# [8] = growth inhibition, single agents and combos, HTB85, cell-based, BGB or cisplatin IC20 combos, synergistic combos for chromothripsis tumors (AID 1671453); settings: HTB85 osteosarcoma cells, drug combinations, stronger effect = higher value;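 also: cells exposed for 96 hours before readout; 0% = vehicle DMSO and 100% = high DMSO killing control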
# [9] = growth inhibition, single agents and combos, CRL2098, cell-based, BGB or cisplatin IC20 combos, synergistic combos for chromothripsis tumors (AID 1671454); settings: CRL2098 osteosarcoma cells, drug combinations, stronger effect = higher value;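 also: cells exposed for 96 h before readout; 0% = vehicle DMSO and 100% = killing by high DMSO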
# [10] = growth inhibition, single agents and combos, HD-MB03, cell-based, BGB or cisplatin IC20 combos, synergistic combos for chromothripsis tumors (AID 1671455; in the data active = inhibition above about 83%;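 also: 0% = vehicle DMSO and 100% = high DMSO as cytotoxic control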); settings: HD-MB03 medulloblastoma cells, stronger effect = higher value
# [11] = growth inhibition, single agents and combos, UWB1.289, cell-based, BGB or cisplatin combos, synergistic combos for chromothripsis tumors (AID 1671456); settings: UWB1.289 ovarian carcinoma cells, stronger effect = higher value;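 also: cells exposed to compound for four days; 0% = vehicle DMSO and 100% = killing by high DMSO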
# [12] = growth inhibition, single agents and combos, LFS_MB_2R, cell-based, cisplatin combos, synergistic combos for chromothripsis tumors (AID 1671457); settings: LFS_MB_2R medulloblastoma cells, stronger effect = higher value;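 also: cells exposed to compound for four days before readout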
# [13] = growth inhibition, MDA-MB-436, cell-based, BGB or cisplatin combos, synergistic combos for chromothripsis tumors (AID 1671458; call rule not given here;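 also: cells exposed for 96 hours; 0% = vehicle DMSO and 100% = killing by high DMSO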); settings: MDA-MB-436 breast carcinoma growth inhibition, drug combinations, stronger effect = higher value
# [14] = UWB1.289_BRCA1 ovarian cancer growth, cell-based, BGB or cisplatin combinations (AID 1671459); settings: UWB1.289 BRCA1 ovarian carcinoma, drug combinations, stronger effect = higher value
# [15] = drug combination toxicity in non-malignant astrocytes – cell-based, BGB or cisplatin IC20 combos, cytotoxicity control for chromothriptic childhood tumor combination screen (AID 1671460); settings: Human astrocytes, viability inhibition, drug combinations, at 0.5 µM, stronger effect = higher value;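 also: cells exposed to compounds for 96 hours before viability readout; 0% = vehicle and 100% = killing control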
# [16] = BT084 cell growth, single and combined drugs, ICGC_MB145, cisplatin and BGB IC40 combos (AID 1671461); settings: BT084 medulloblastoma cells, drug combinations, stronger effect = higher value;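 also: cells exposed to drugs for 96 hours; 0% = vehicle DMSO and 100% = high DMSO full killing control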
# [17] = RCMB18 cell growth, single agent and combined, cisplatin and BGB IC40 combos (AID 1671462); settings: RCMB18 medulloblastoma cells, stronger effect = higher value;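 also: cells exposed to compound for four days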
# [18] = CRL1545 cell growth, single agent and combined, cisplatin and BGB IC20 combos (AID 1671464); settings: CRL1545 osteosarcoma cells, stronger effect = higher value;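 also: cells exposed to compound for 96 hours before readout; 0% = vehicle DMSO and 100% = high DMSO killing control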
# [19] = galactose survival enhancers in mitochondrial complex I cybrids – cell-based, galactose medium, ATP luminescence, primary screen (AID 1645843;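 active = z-score of at least 1.8 in each of two replicates, scored against plate mean and spread of sample wells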;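 also: positive z means more ATP and so rescue of galactose-driven cybrid death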); settings: complex I mutant cybrid cells, 72 h, stronger effect = higher value
# [20] = at 0.5 µM, stronger effect = higher value
# [21] = measured here: combination with BGB IC20, at 0.005 µM
# [22] = measured here: combination with BGB IC40, at 0.005 µM
# [23] = measured here: combination with BGB IC40, at 0.05 µM
# [24] = measured here: combination with cisplatin, at 0.5 µM, stronger effect = higher value
# [25] = measured here: combination with cisplatin, at 5 µM, stronger effect = higher value
# [26] = measured here: with BGB IC20 combination, at 0.5 µM
# [27] = measured here: with cisplatin IC20 combination, at 0.5 µM
# [28] = measured here: 5 uM single agent, at 5 µM
# [29] = measured here: combination with cisplatin, at 0.5 µM
# [30] = measured here: combination with cisplatin, at 5 µM
# [31] = measured here: with BGB IC20, at 0.5 µM
# [32] = measured here: with BGB IC20, at 5 µM
# [33] = measured here: with cisplatin IC20, at 0.5 µM
# [34] = measured here: with cisplatin IC20, at 5 µM
# [35] = measured here: combination with BGB at IC20, at 0.5 µM
# [36] = measured here: combination with cisplatin at IC20, at 0.5 µM
# [37] = measured here: combo with BGB at IC20, at 0.5 µM
# [38] = measured here: combo with cisplatin at IC20, at 0.5 µM
# [39] = measured here: inhibition with BGB combination, at 0.05 µM
# [40] = measured here: inhibition with cisplatin combination, at 0.05 µM
# [41] = measured here: BGB combination, at 0.5 µM
# [42] = measured here: BGB combination, at 5 µM
# [43] = measured here: cisplatin combination, at 0.5 µM
# [44] = measured here: cisplatin combination, at 5 µM
# [45] = BGB combination, concentration series, at 5 µM
# [46] = cisplatin combination, concentration series, at 5 µM
# [47] = measured here: combo with BGB IC20
# [48] = measured here: combo with cisplatin IC20
# [49] = cisplatin combination, at 0.5 µM
# [50] = measured here: BGB IC40 combination 0.05 uM, at 0.05 µM
# [51] = measured here: BGB IC40 combination, at 0.05 µM
compound,measurement,setting,value
NC(Cc1ccc(N(CCCl)CCCl)cc1)C(=O)O (stereo not given),period change,[1],0.08 h (inactive)
same,inhibition,[2],-5% (inactive)
same,fluorescence ratio (interference),[3],1 (inactive)
same,inhibition,[4]; [20],-11.1% (inactive)
same,inhibition,[4]; [21],-25.1%
same,inhibition,[4]; [22],-17.8%
same,inhibition,[4]; [23],-29.1%
same,inhibition,[4]; [24],-3.85%
same,inhibition,[4]; [25],7.41%
same,inhibition,"[5]; BGB combo, at 5 µM",28.5%
same,inhibition,[5]; at 0.5 µM,-17.3% (inactive)
same,inhibition,"[5]; cisplatin combo, at 5 µM",18.9%
same,inhibition,[5]; [26],-14.2%
same,inhibition,[5]; [27],-16.2%
same,inhibition,"[5]; single agent, at 5 µM",3.9%
same,inhibition,"[6]; BGB IC20 combo, at 0.005 µM",-15.2%
same,inhibition,"[6]; BGB IC40 combo, at 0.005 µM",-22.4%
same,inhibition,"[6]; BGB IC40 combo, at 0.05 µM",14.2%
same,inhibition,[6]; at 0.5 µM,-37% (inactive)
same,inhibition,"[6]; cisplatin combo, at 0.05 µM",11.8%
same,inhibition,"[6]; cisplatin combo, at 0.5 µM",-52.6%
same,inhibition,"[6]; cisplatin combo, at 5 µM",-29.7%
same,inhibition,[6]; [28],-16.8%
same,inhibition,[7]; at 0.5 µM,-27.3% (inactive)
same,inhibition,[7]; [23],-28.4%
same,inhibition,[7]; [29],-42.9%
same,inhibition,[7]; [30],34.7%
same,inhibition,[8]; at 0.5 µM,5.83% (inactive)
same,inhibition,[8]; [31],1.88%
same,inhibition,[8]; [32],54.4%
same,inhibition,[8]; [33],-13.1%
same,inhibition,[8]; [34],74.4%
same,inhibition,"[8]; single agent, at 5 µM",59.9%
same,inhibition,[9]; at 0.5 µM,-91.3% (inactive)
same,inhibition,[9]; [35],-104%
same,inhibition,[9]; [36],-99.5%
same,inhibition,[10]; at 0.5 µM,12.1% (inactive)
same,inhibition,[10]; [37],19.3%
same,inhibition,[10]; [38],20.5%
same,inhibition,[11]; at 0.5 µM,-2.07% (inactive)
same,inhibition,[11]; [39],-36%
same,inhibition,[11]; [40],-22.5%
same,inhibition,[12]; at 0.5 µM,-18.9% (inactive)
same,inhibition,[12]; [29],-23.8%
same,inhibition,[12]; [30],-58.8%
same,inhibition,[13]; at 0.5 µM,10.4% (inactive)
same,inhibition,[13]; [41],2.27%
same,inhibition,[13]; [42],8.02%
same,inhibition,[13]; [43],6.39%
same,inhibition,[13]; [44],33.3%
same,inhibition,[14]; [45],31.5%
same,inhibition,[14]; at 0.5 µM,4.15% (inactive)
same,inhibition,[14]; [46],41.4%
same,inhibition,[15],16.9% (inactive)
same,inhibition,[15]; [47],22.5%
same,inhibition,[15]; [48],4.4%
same,inhibition,[16]; at 0.5 µM,-14.6% (inactive)
same,inhibition,[16]; [49],5.86%
same,inhibition,"[16]; cisplatin combination, at 5 µM",35.1%
same,inhibition,[16]; [50],-5.01%
same,inhibition,"[16]; single agent, at 5 µM",-20.7%
same,inhibition,[17]; at 0.5 µM,-26.4% (inactive)
same,inhibition,"[17]; cisplatin combo, at 5 µM",81.5%
same,inhibition,[17]; [51],-33.2%
same,inhibition,[17]; [29],-31.6%
same,inhibition,"[17]; single agent, at 5 µM",-6.56%
same,inhibition,[18]; at 0.5 µM,-21.6% (inactive)
same,inhibition,[18]; [26],-14.9%
same,inhibition,[18]; [27],-27.8%
same,inhibition,"[18]; single agent, at 0.05 µM",-31.8%
same,inhibition,"[18]; single agent, at 5 µM",43.7%
CCN1CCCC(N2CCN3CCCC3C2)C1 (stereo not given),z-score,[19],-0.225 (inactive)
CC1(C)C(C(=O)Nc2ccc(S(=O)(=O)c3ccc(NC(=O)C4C(C)(C)C4(C)C)cc3)cc2)C1(C)C,inhibition,[4]; [20],-7.93% (inactive)
same,inhibition,[4]; [21],-18.4%
same,inhibition,[4]; [22],-46.1%
same,inhibition,[4]; [23],-26.3%
same,inhibition,[4]; [24],-30.9%
same,inhibition,[4]; [25],-41.5%
same,inhibition,"[5]; BGB combo, at 5 µM",-17.4%
same,inhibition,[5]; at 0.5 µM,-53.9% (inactive)
same,inhibition,"[5]; cisplatin combo, at 5 µM",-66.6%
same,inhibition,[5]; [26],-56.4%
same,inhibition,[5]; [27],-51.1%
same,inhibition,"[5]; single agent, at 5 µM",-24.6%
same,inhibition,"[6]; BGB IC20 combo, at 0.005 µM",-19.6%
same,inhibition,"[6]; BGB IC40 combo, at 0.005 µM",-21.6%
same,inhibition,"[6]; BGB IC40 combo, at 0.05 µM",0.527%
same,inhibition,[6]; at 0.5 µM,-22.6% (inactive)
same,inhibition,"[6]; cisplatin combo, at 0.05 µM",-4.5%
same,inhibition,"[6]; cisplatin combo, at 0.5 µM",-42.3%
same,inhibition,"[6]; cisplatin combo, at 5 µM",-31.4%
same,inhibition,[6]; [28],-26.8%
same,inhibition,[7]; at 0.5 µM,-36.5% (inactive)
same,inhibition,[7]; [23],-27.2%
same,inhibition,[7]; [29],-46.1%
same,inhibition,[7]; [30],-61.4%
same,inhibition,[8]; at 0.5 µM,-37.5% (inactive)
same,inhibition,[8]; [31],-37%
same,inhibition,[8]; [32],-16.1%
same,inhibition,[8]; [33],-31.9%
same,inhibition,[8]; [34],-19.7%
same,inhibition,"[8]; single agent, at 5 µM",-8.34%
same,inhibition,[9]; at 0.5 µM,-53.9% (inactive)
same,inhibition,[9]; [35],-51.4%
same,inhibition,[9]; [36],-77.7%
same,inhibition,[10]; at 0.5 µM,-19.9% (inactive)
same,inhibition,[10]; [37],-12.1%
same,inhibition,[10]; [38],-33.5%
same,inhibition,[11]; at 0.5 µM,-16.5% (inactive)
same,inhibition,[11]; [39],-34%
same,inhibition,[11]; [40],-37.9%
same,inhibition,[12]; at 0.5 µM,-14.5% (inactive)
same,inhibition,[12]; [29],-16.8%
same,inhibition,[12]; [30],-6.76%
same,inhibition,[13]; at 0.5 µM,-18.2% (inactive)
same,inhibition,[13]; [41],-21%
same,inhibition,[13]; [42],-4.44%
same,inhibition,[13]; [43],-40.7%
same,inhibition,[13]; [44],-26%
same,inhibition,[14]; [45],2.97%
same,inhibition,[14]; at 0.5 µM,-24.5% (inactive)
same,inhibition,[14]; [46],-16%
same,inhibition,[15],4.8% (inactive)
same,inhibition,[15]; [47],12.4%
same,inhibition,[15]; [48],-16.1%
same,inhibition,[16]; at 0.5 µM,-6.8% (inactive)
same,inhibition,[16]; [49],-4.81%
same,inhibition,"[16]; cisplatin combination, at 5 µM",-82%
same,inhibition,[16]; [50],-20.9%
same,inhibition,"[16]; single agent, at 5 µM",2.54%
same,inhibition,[17]; at 0.5 µM,-8.5% (inactive)
same,inhibition,"[17]; cisplatin combo, at 5 µM",-42.1%
same,inhibition,[17]; [51],3.16%
same,inhibition,[17]; [29],-23.3%
same,inhibition,"[17]; single agent, at 5 µM",22.7%
same,inhibition,[18]; at 0.5 µM,-34.4% (inactive)
same,inhibition,[18]; [26],-61.8%
same,inhibition,[18]; [27],-22.6%
same,inhibition,"[18]; single agent, at 0.05 µM",-37.3%
same,inhibition,"[18]; single agent, at 5 µM",14.2%
